Several values for one entry are separate records, joined by “and”; a condition that tells them apart may be missing. Equal values may be shown once. Screen size: about 310,000 compounds; about 17,000 (5.5%) were called active. Roughly 11% stayed inconclusive and do not appear here. The entries come from a sample that favours actives as a whole. A number with no mark means an inactive call. The call rests on the fitted dose curve; in most records, active means well fitted inhibition curve with a large enough effect; inconclusive means small, poorly fitted or top-dose-only effect, or effect the other way; inactive means no such curve, though single readings can be large or run the other way.
target: Nuclear receptor ROR-gamma (Mus musculus) (UniProt P51450); test: qHTS for inhibitors of ROR gamma transcriptional activity; conditions: Drosophila S2 Gal4-RORgamma UAS-luciferase reporter, 20 h; series mostly up to 53.6 µM; activity change, negative = inhibition: at the top concentration; further: nearly all actives have a fitted effect of over 60% in size
How it was run: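 A Gal4/UAS one-hybrid system in insect cells: metallothionein-promoter Gal4–ROR gamma fusion plus Photinus luciferase reporter. Copper sulfate 700 uM final, 20 hr ambient incubation, luminescent detection after 10 min with reagent.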
On the % scale 0 is the no-effect control and ±100 the full control effect; potency means the concentration at half of the fitted maximal effect.

Nuclear receptor ROR-gamma (Mus musculus), sequence (P51450 whole entry, looked up, the tested form may be a part): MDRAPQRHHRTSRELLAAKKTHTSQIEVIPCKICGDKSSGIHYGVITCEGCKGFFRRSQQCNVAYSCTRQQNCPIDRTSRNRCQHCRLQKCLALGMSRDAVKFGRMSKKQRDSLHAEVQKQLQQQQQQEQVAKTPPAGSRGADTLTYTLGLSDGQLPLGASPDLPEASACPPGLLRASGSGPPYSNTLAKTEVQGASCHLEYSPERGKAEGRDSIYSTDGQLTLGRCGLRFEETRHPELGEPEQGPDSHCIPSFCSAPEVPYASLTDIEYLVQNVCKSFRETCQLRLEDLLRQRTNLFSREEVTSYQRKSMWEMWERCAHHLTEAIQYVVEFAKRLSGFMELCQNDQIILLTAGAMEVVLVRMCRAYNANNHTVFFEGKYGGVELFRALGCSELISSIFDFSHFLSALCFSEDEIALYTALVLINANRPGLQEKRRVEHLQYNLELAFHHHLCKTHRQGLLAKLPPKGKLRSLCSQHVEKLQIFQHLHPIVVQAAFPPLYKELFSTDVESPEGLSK

Row | SMILES | activity change, negative = inhibition | Potency
1 | COCCn1cnc2c1c(=O)n(CC(=O)NN)c(=O)n2Cc1ccccc1 | -27.2% | –
2 | C=C1C(=O)C23C(O)C1CCC2[C@]12COC3(O)C(O)C1C(C)(C)CC[C@H]2O (some centres not stated) | – | 0.708 µM (active)
3 | O=C(Nc1nnc(-c2ccco2)o1)c1ccc(S(=O)(=O)N2CCOCC2)cc1 | – | 1.78 µM (active)
4 | CCCn1nc(NS(=O)(=O)c2ccc(F)cc2)c2cc3ccccc3nc21 | 5.21% | –
5 | CCN(CC)CC(=O)c1c[nH]c2ccc(OC)cc12 | -6.89% | –
6 | N#CC1=C(SCc2ccccc2)NC(=O)C(C#N)C12CCCC2 (configuration not stated) | 26.7% [at 0.365 µM] | –
7 | Cn1sc(NC(=O)c2ccccc2)nc1=O | 4.29% | –
8 | CCc1nnc(NC(=O)c2nc3nccc(C)n3n2)s1 | -5.51% | –
9 | CC(=O)NC(C)c1nc2ccccc2n1Cc1ccccc1F (configuration not stated) | -30.6% | –
10 | CCOc1ccc(-c2nnc(-c3ccco3)o2)cc1 | – | 15.8 µM (active)
11 | CC(C)CC(=O)NC(=S)Nc1cc(C(=O)O)ccc1Cl | 7.72% | –
12 | CCN1CCN(c2cc3nc(C)n(Cc4ccccc4)c(=O)c3cc2NC(=O)c2ccccc2F)CC1 | – | 11.2 µM (active)
13 | Cn1c(Cc2cccs2)nnc1SCC(=O)Nc1ccccc1 | 1.98% | –
14 | CN(C)c1nc(=Nc2cccc(Cl)c2)ss1 | – | 0.398 µM (active)
15 | O=C(NC(=S)N1CCc2ccccc21)c1ccco1 | – | 1.41 µM (active)
16 | COc1ccc(C(=O)NNC(=O)c2cc(C)[nH]n2)cc1 | 27.8% | –
17 | Cc1nonc1NC(=O)c1ccccc1Br | -2.61% | –
18 | CCOCCOC(=O)C1=C(C)NC(=O)NC1c1ccc2c(c1)OCO2 (configuration not stated) | 0.346% | –
19 | N#Cc1cc([N+](=O)[O-])ccc1NCC1CCCO1 (configuration not stated) | -1.01% | –
20 | Cn1c(NC(=O)c2ccccc2)nc2ccccc21 | – | 1 µM (active)
21 | CCCCCNC(=O)Cc1ccc(OC)cc1 | 10.8% | –
22 | CN(Cc1ccccc1)C(=O)c1cccc(C(=O)N(C)Cc2ccccc2)c1 | -14.3% | –

Row | SMILES | activity change, negative = inhibition | Potency
23 | COc1cccc(-c2nnc(NC(=O)c3ccc(S(=O)(=O)N(CC(C)C)CC(C)C)cc3)o2)c1 | – | 0.282 µM (active)
24 | CCOC(=O)c1c(NC(=O)/C=C/c2ccco2)sc(C)c1C | -29.3% | –
25 | Cc1nn(C)cc1C(=O)Nc1ccccc1Br | 23.8% | –
26 | Cc1cnc(NC(=O)CSc2c(Cl)cccc2Cl)s1 | -37.1% | –
27 | Cc1ccc(S(=O)(=O)N(C)CC(=O)NCCc2c[nH]c3ccccc23)cc1 | 35.1% | –
28 | Cc1nn(C)cc1C(=O)NNC(=S)Nc1ccc(Cl)cc1 | – | 11.2 µM (active)
29 | COc1cc(NS(=O)(=O)c2ccc3ccccc3c2)c2ncccc2c1 | – | 1.12 µM (active) and 178 nM (active)
30 | O=C(Nc1ccccc1Cl)Nn1cnnc1 | -16.9% | –
31 | CCOC(=O)c1c(C)[nH]c(=S)c(C#N)c1-c1ccccc1 | – | 12.6 µM (active)
32 | COc1ccc(C(=O)NCCCN2CCOCC2)cc1Br | 0.497% | –
33 | COc1cc(/C=C2/C(=O)ON=C2C)ccc1OCc1cccc(F)c1 | -4.14% | –
34 | CN(Cc1ccccc1)C(=O)CSc1nc2ccccc2[nH]1 | -0.354% | –
35 | Brc1ccccc1/C=N/Nc1nc2ccccc2o1 | – | 2.51 µM (active)
36 | Cc1c(CC(=O)NCC(=O)NCC(=O)O)c(=O)oc2cc3oc4c(c3cc12)CCCC4 | -13.2% | –
37 | COc1ccc(C)cc1Nc1n[n+](-c2ccccc2)c(-c2cccc(Cl)c2Cl)s1 | – | 6.31 µM (active)
38 | c1cnc(N2CCN(c3ccc4ccccc4n3)CC2)nc1 | -20.4% | –
39 | CCOc1ccc(CN2CCN(Cc3ccc4cc(F)ccc4n3)CC2CCO)cc1 (configuration not stated) | -21.1% | –
40 | O=C(CN1CCOC1=O)N1CCCC(Nc2ccc(F)c(F)c2)C1 (configuration not stated) | 28.4% | –
41 | O=C(/C=C/c1ccc(F)cc1)NCCNC(=O)/C=C/c1ccc(F)cc1 | 29.2% | –
42 | N#Cc1ccccc1NC(=O)COc1c(Br)cc(Br)c2cccnc12 | – | 12.6 µM (active)
43 | COc1ccc2cc(C(=O)O)n(CC(=O)c3ccccc3)c2c1 | 10.7% | –
44 | O=C(NC1CCC(O)CC1)c1ccccc1OCc1ccc(F)cc1 (configuration not stated) | 4.09% | –

Row | SMILES | activity change, negative = inhibition | Potency
45 | CCCc1nc2ccccc2c(=O)n1/N=C/c1ccc(O)c(O)c1 | -4.72% | –
46 | COc1ccc(OC)c(NC(=O)c2ccc3c(c2)C(=O)N(c2ccc(OC(C)=O)cc2)C3=O)c1 | 1.31% | –
47 | COc1ccc(CN2C(=O)C(C)S/C2=N/N=C/c2ccco2)cc1 (configuration not stated) | 27.5% | –
48 | CCc1ccc(NC(=O)CN2CCC(C(=O)c3ccc(OC)cc3)CC2)cc1 | -0.195% | –
49 | Cc1ccc(NC(=O)c2cc(-c3ccccc3O)n[nH]2)cc1C | -21.9% | –
50 | COc1ccc(NC(=O)COC(=O)Cn2c(C)nc3ccccc32)cc1OC | 16.5% | –
51 | Cc1ccc(N2C(=O)CN=C2Nc2nc(C)cc(C)n2)cc1 | -23.8% | –
52 | O=C(Nc1ccccc1)c1ccco1 | -3.1% | –
53 | Cc1ccc(C2SCC(=O)N2c2ccccc2)cc1 (configuration not stated) | -32.8% | –
54 | N=c1oc2ccccc2cc1C(=O)NCc1ccccc1 | 3.1% | –
55 | Cc1ccccc1NC(=O)CCNS(=O)(=O)c1ccc2[nH]c(=O)oc2c1 | -15.3% | –
56 | COc1ccc(/C=C(/CC(=O)Nc2ccc(C)cc2)c2nc3ccccc3s2)cc1 | 33.7% | –
57 | COc1cc(OC)c(NC(=O)c2ccc(Br)o2)cc1Cl | 3.59% | –
58 | COC(=O)Cc1[nH]n(-c2nc3ccccc3s2)c(=O)c1C(C)=Nc1ccc(OC)cc1 | -5.29% | –
59 | Cc1ccc(/C=N/NC(=S)NC2CCCCC2)o1 | – | 0.251 µM (active)
60 | S=C(NC1CCCCC1)NN1CCOCC1 | – | 8.91 µM (active)
61 | CC(C)NC(=S)NN=C1CCCCCCCCCCC1 | – | 0.447 µM (active)
62 | CCCCNC(=O)C(=O)c1ccccc1NC(C)=O | 6.15% | –
63 | CC(=O)N1c2ccc(S(=O)(=O)N3CCCC(C(=O)Nc4cccc(Cl)c4)C3)cc2CC1C (configuration not stated) | 40.4% | –
64 | C/C(=N\c1nc2ccccc2n1C)c1cc(Cl)ccc1O | -4.15% | –
65 | COc1ccc(Cc2nc(-c3ccccn3)no2)cc1OC | -6.71% | –
66 | O=C(CCNC(=O)c1ccc([N+](=O)[O-])cc1)Nc1ccccc1N1CCOCC1 | -19.6% | –

Row | SMILES | activity change, negative = inhibition | Potency
67 | C=CCNC(=S)N1CCc2[nH]c3ccccc3c2C1 | -8.55% | –
68 | CCC(C)(C)NC(=O)C(c1ccc(OC)cc1)N(C(=O)CCC(=O)Nc1cc(C)on1)c1ccc(OC)cc1OC (configuration not stated) | 40.9% | –
69 | O=C(NCCc1ccccc1)c1ccc(OCCOc2ccccc2)cc1 | 3.42% | –
70 | COc1cccc2c(N/N=C/c3ccco3)cc(C)nc12 | -25.1% | –
71 | C=C1CCN(C(CC(C)C)C(=O)N2CCOCC2)S(=O)(=O)c2ccccc21 (configuration not stated) | 7.59% | –
72 | COc1ccc(C(=O)CCC(=O)Nc2ccc(Cl)cc2)cc1 | 37% | –
73 | COCCc1nn2c(=O)cc(COC(=O)c3cc(OC)c(OC)c(OC)c3)nc2s1 | -34.4% | –
74 | CCOC(=O)c1ccc(NC(=S)N2CCN(c3ccccn3)CC2)cc1 | 4.59% | –
75 | CCCCn1c(N)c(N(CCOC)C(=O)c2oc3ccc(OC)cc3c2C)c(=O)[nH]c1=O | -16.9% | –
76 | CC(C)c1nc2cc(C(=O)NC(C)c3cnn(C)c3)ccc2o1 (configuration not stated) | 7.34% | –
77 | CCCN1CNC(=S)N(CCc2ccccc2)C1 | – | 3.98 µM (active)
78 | COC(=O)c1cc(NC(=O)c2ccco2)ccc1N1CCOCC1 | 9.85% | –
79 | COCCCn1c(SCC(=O)NC2CCCC2)nnc1-c1ccccc1 | -12.2% | –
80 | CCOc1cccc(-c2nn3c(-c4ccccn4)nnc3s2)c1 | -2.44% [at 10 µM] | –
81 | Cn1cc([N+](=O)[O-])c(C(=O)Nc2cnn(Cc3ccc(F)cc3)c2)n1 | 39.6% | –
82 | Cc1sc2nc(SCCO)n(-c3ccccc3)c(=O)c2c1C | 16.7% | –
83 | O=C(CNC(=O)OCc1ccccc1)NC1CCCCNC1=O (configuration not stated) | -1.73% | –
84 | Cc1cccc(-c2nc3ccc(C(=O)NCCN4CCN(C)CC4)cc3nc2-c2cccc(C)c2)c1 | – | 12.6 µM (active)
85 | COC(=O)c1cc(C(=O)NC(C)C2CC3CCC2C3)cc([N+](=O)[O-])c1 (configuration not stated) | -8.79% | –
86 | COC(=O)c1cccnc1NC(=S)NC(C)C | – | 1.78 µM (active)
87 | CCN(CC)CCn1c(=S)[nH]c2ncccc2c1=O | 15.3% | –
88 | Cc1c2cnn(CC(=O)NCc3ccccn3)c(=O)c2c(C)n1Cc1ccc(Cl)cc1 | 4.88% | –

Row | SMILES | activity change, negative = inhibition | Potency
89 | CCOc1ccccc1NS(=O)(=O)c1c[nH]c(C(=O)OC)c1 | -1.36% | –
90 | Cc1cc(C)c2nc(NC(=O)C3CCCO3)sc2c1 (configuration not stated) | -2.7% | –
91 | COC(=O)c1nc(NC(=O)c2ccccc2)n[nH]1 | 7.37% | –
92 | COc1ccc(C(=O)NC2CC(C)(C)Cc3c2cnn3-c2ccccc2)c(OC)c1 (configuration not stated) | 18.6% | –
93 | COc1ccc(NC(=O)c2sc3nc(C)nc(N4CCN(c5ccccn5)CC4)c3c2C)c(OC)c1 | -30.6% | –
94 | COc1ccc(N2CCN(Cc3nnc(-c4ccccc4)o3)CC2)cc1 | 2.46% | –
95 | Fc1ccc(-c2ccc(CNCc3ccccn3)o2)cc1Cl | – | 11.2 µM (active)
96 | O=S(=O)(Cc1nnnn1-c1ccccc1)c1ccccc1 | -13.6% | –
97 | N#CC1=C(SCc2ccc(C#N)cc2)N=C(N)C(c2nc(-c3ccccc3)cs2)C12CCCCC2 (configuration not stated) | – | 11.2 µM (active)
98 | COc1cc2ccccc2cc1C(=O)Nc1nc(C)c(C(C)=O)s1 | -12.5% | –
99 | COc1ccc(C2=NS(=O)(=O)N(C)C(C(=O)N3CCCCC3)=C2)cc1 | 15% | –
100 | O=c1[nH]c(CN2CCOCC2)nc2cc(Cl)ccc12 | 39.4% | –
101 | Cc1ccc(-c2csc(NC(=O)Cc3cccs3)n2)cc1C | 5.64% | –
102 | COCC(C)n1c(C)cc(C(=O)COc2ccc(C)nc2[N+](=O)[O-])c1C (configuration not stated) | – | 12.6 µM (active)
103 | N#CCC(=O)NC1CCC(CC2CCC(NC(=O)CC#N)CC2)CC1 (configuration not stated) | 21.4% | –
104 | CCOc1ccc(NC(=S)N2CCC(NC(=O)c3ccccc3)CC2)cc1 | 0.515% | –
105 | COc1ccc(-c2nonc2NC(=O)c2oc3ccc(F)cc3c2C)cc1OC | 0% | –
106 | CCSc1ncc(Cl)c(C(=O)Nc2cc(C)ccc2C)n1 | 13.3% | –
107 | Cc1coc2c1c(C)cc1oc(=O)c(CC(=O)NCC(=O)N[C@H](C(=O)O)C(C)C)c(C)c12 | -3.21% | –
